This passage reports inhibition results from PubChem BioAssay.

Molecules are shown by their SMILES.

The experiment in a line: NFkB reporter suppression in cystic fibrosis bronchial cells – cell-based, uHTS hits, panel, cytotoxicity readout, dose response (AID 624344). The note with it: CF bronchial epithelial cells, PAF-induced NFkB reporter inhibition, with PAF, run 2; at 79 µM (top of the series) unless noted.
Consider `Cc1nn(-c2cccc(Cl)c2)c2nc(C(F)(F)F)[nH]c(=O)c12`, for which the inhibition was 79.8%. Consider `CCCN(CC)c1ncnc2[nH]ncc12`, for which the inhibition came out at 108%. As for `COc1ccccc1[C@]1(C)ON(c2ccccc2C(F)(F)F)C1=O`, the figure is 109%; as for `COc1ccc(COC(=O)C2=C(C)NC(=O)NC2c2ccc(OC)cc2)cc1` (stereo not given), 78%. As for `CCOc1ccc(-n2cc(-c3ccccc3)c3c(N4CCOCC4)ncnc32)cc1`, the figure is 102%; as for `CCOc1ccc(-n2c(C)c(C(C)=O)c3cc(OC(C)=O)ccc32)cc1`, 90%. On to `COc1ccc2c(c1)c(C(C)=O)c(C)n2-c1ccc(C(C)=O)cc1`, for which the inhibition came out at 101%. Turning to `CN(Cc1ccccc1)c1ncnc(N)c1[N+](=O)[O-]`, the inhibition amounted to 102%. As for `CCc1nc(Cl)c(C#N)c2c1CCCC2`, the figure is 105%.

For the compound `O=S1(=O)CCC(NC(=S)SCCOc2ccccc2)C1` (stereo not given), the inhibition amounted to 108%.

In the case of `COc1ccc(C(=O)N[C@H](C(=O)Nc2nc3ccccc3[nH]2)C(C)C)cc1`, the inhibition was 102%. Under `COc1cc(C2c3cc4c(cc3C3OC(=O)C2C3CO)OCO4)cc(OC)c1OC` (stereo not given) stands 94.7%; under `COc1ccccc1/C=C/C(=O)c1c2c(c(C)[nH]c1=O)CCCC2`, 96%. As for `Cc1ccc(C(=O)c2cc([N+](=O)[O-])ccc2N2CCCCC2)c(C)c1`, the figure is 54.3%; as for `CC1=C(C(=O)OCc2ccc3c(c2)OCO3)C(c2ccc(O)c([N+](=O)[O-])c2)NC(=O)N1` (stereo not given), 89%. For the compound `O=C(Nc1ccc(Br)c2ccccc12)c1ccc2ccccc2c1O`, the inhibition was 104%. As for `CNc1ccc2ncc(-c3cccc(C(=O)N(C)C)c3)n2n1`, the figure is 106%. Under `COc1cc(C(=O)Nc2nnc(-c3sccc3C)s2)cc(OC)c1OC` stands 89.3%; under `COc1ccc(-c2cc(=O)oc3cc(O)ccc23)cc1`, 103%; under `O=C(NCc1nc(-c2ccc(C(F)(F)F)cc2)no1)Nc1cc(Cl)cc(Cl)c1`, 114%.

As to `c1cc(-c2nnc3sc(C4CCCCC4)nn23)ccn1`, the inhibition amounted to 109%.

For `Cc1nc(N)c(C#N)c(-c2cccnc2)c1-c1ccccc1`, the inhibition was 80%. Under `O=C(/C=C/c1cccs1)Nc1cccc(NC(=O)/C=C/c2cccs2)n1` stands 96.4%. Regarding `COc1ccccc1Cn1c(=O)c2ccccc2n2c(Sc3ncnc4sccc34)nnc12`, the inhibition is 113%.

Turning to `CN1CCN(S(=O)(=O)c2ccc(Sc3nnnn3-c3ccccc3)c([N+](=O)[O-])c2)CC1`, the inhibition amounted to 99.5%. Under `CCOc1ccc(NCc2cc3c(C(C)(C)C)nn(-c4ccccc4)c3[nH]c2=O)cc1` stands 109%; under `O=C1OC(Nc2nc(-c3ccc(F)cc3)cs2)c2ccccc21` (stereo not given), 113%. Under `COc1ccc(-c2cn[nH]c2-c2ccc(OCc3ccccc3F)cc2O)cc1OC` stands 98.3%; under `Cc1[nH]nc2c1-c1nc3ccccc3nc1C(C)(C)C2`, 99.3%. As for `CCOc1ccc(C(C(=O)NC2CCCC2)N(C(=O)c2snc(C(N)=O)c2N)c2cccc(O)c2)cc1` (stereo not given), the figure is 96.6%.

As to `COc1ccc(C(=O)Nc2cccc(NC(=O)c3ccc(OC)c(OC)c3)n2)cc1OC`, the inhibition was 102%. As for `O=S1(=O)CC=C(CSC(=S)NC2CCS(=O)(=O)C2)C1` (stereo not given), the figure is 110%; as for `Nc1nccc(-c2ccc(-n3cnc4ccccc43)cc2)n1`, 108%; as for `COCc1cc(S(=O)c2ccc(Cl)cc2)nc(C)n1` (stereo not given), 105%. Under `O=C(CCC1COc2ccccc2O1)Nc1ccc(Cl)cn1` (stereo not given) stands 112%; under `Cc1c(NC(=O)c2cc(-c3cccs3)nc3ccccc23)c(=O)n(-c2ccccc2)n1C`, 103%. As for `CCOC(=O)Oc1c(OC)cc(C(=O)O[C@@H]2C[C@@H]3CN4CCc5c([nH]c6cc(OC)ccc56)[C@H]4C[C@@H]3[C@H](C(=O)OC)[C@H]2OC)cc1OC`, the figure is 42.4%; as for `CC(C)OC(=O)c1cccc(C(=O)Nc2cccc(NC(=O)c3cccc(C(=O)OC(C)C)n3)n2)n1`, 109% [at 19.8 µM]; as for `O=C(NCCc1ccc(F)cc1)c1coc(=O)c(Br)c1`, 83.4%. As for `CC(=O)OCCN1c2ccccc2Sc2cnccc21`, the inhibition came out at 109%.

In general, inhibition refers to the drop in the measured response relative to a control, in per cent.
